A short description of experiment [1]: resazurin metabolic signal in HepG2 cells – cell-based, resazurin fluorescence, 24 h, PK04 Diversity Set, profiling panel (AID 1172). Also: test concentration not given here. The conditions noted are these: HepG2 viability, higher = more signal. In general terms: The colour change of resazurin is a common sign of viable cells or microbes.
Experiment [2] is described as follows: budding yeast growth changes without added modifier – OD600, strain BY4716, 24 h, basal condition, primary screen (AID 1173). The settings on record: S. cerevisiae BY4716 growth, OD600, 24 h; higher = more signal, called active from +8 up or from −8 down.
Experiment [3] in a line: viability profiling in MM1S myeloma cells – cell-based, resazurin fluorescence, basal, 24 h, PK04 Diversity Set, profiling panel (AID 1174). Also: test concentration not given here. The settings on record: higher = more signal, called active from +8 up or from −8 down.
Experiment [4] addresses Dihydroorotate dehydrogenase (quinone), mitochondrial (Plasmodium falciparum (isolate 3D7)) (UniProt Q08210). In words: inhibition of P. falciparum DHODH – biochemical, C-terminal His tag, absorbance 600 nm, primary screen (AID 1175).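 Also: recombinant parasite enzyme with a five histidine tag at its C terminus; test concentration not given here.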 The settings on record: PfDHODH enzyme, DCIP absorbance 600 nm; higher = more signal, called active from +8 up or from −8 down.
Experiment [5] is described as follows: inhibition of PAO1 biofilm formation – strain PAO1, LB-PBS medium, absorbance 600 nm, primary screen (AID 1176). Also: test concentration not given here. The conditions noted are these: P. aeruginosa PAO1 growth/biofilm, A600, 12 h; higher = more signal.
A short description of experiment [6]: growth modulation of vineyard yeast isolate – strain RM11-1a, OD600, basal, 24 h, primary screen (AID 1177).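 Also: cultures grown under basal conditions with no added stressor; test concentration not given here.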 The conditions noted are these: S. cerevisiae RM11-1a growth, OD600, 24 h; higher = more signal, called active from +8 up or from −8 down.
The nature of experiment [7]: growth of efflux-deficient E. coli DRC39 – strain DRC39, OD650, 24 h, E. coli filamentation inducers, primary screen (AID 1178).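 Also: growth measured as culture turbidity by optical density at 650 nm; test concentration not given here.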 The settings on record: E. coli DRC39 acrAB, higher = more signal, called active from +8 up or from −8 down.
Experiment [8] is described as follows: growth of efflux-deficient E. coli DRC39 – strain DRC39, OD650, 48 h, E. coli filamentation inducers, primary screen (AID 1179).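 Also: screen aims at cell division blockers that make cells filament.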 The settings on record: E. coli DRC39 delta-acrAB growth, higher = more signal, called active from +8 up or from −8 down.
Experiment [9] can be described thus: viability profiling in RPMI8226 myeloma cells – cell-based, resazurin fluorescence, basal, 24 h, PK04 Diversity Set, profiling panel (AID 1180).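 Also: RPMI8826 multiple myeloma cell line at 5000 cells per well; test concentration not given here.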 The conditions noted are these: higher = more signal.
Experiment [10] deals with E3 ubiquitin-protein ligase XIAP (Homo sapiens) (UniProt P98170). Nature of the experiment: small molecules binding XIAP protein – biophysical, small-molecule microarray, fluorescence 635 nm, primary screen (AID 1181).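 Also: score merges 667 nm emission and signal to noise over triplicate slides.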 The settings on record: higher = more signal.

Calls of active or inactive are those of the source. Unless noted, no rule for the calls is given here.

Sequence of E3 ubiquitin-protein ligase XIAP (Homo sapiens) (P98170 whole entry, looked up): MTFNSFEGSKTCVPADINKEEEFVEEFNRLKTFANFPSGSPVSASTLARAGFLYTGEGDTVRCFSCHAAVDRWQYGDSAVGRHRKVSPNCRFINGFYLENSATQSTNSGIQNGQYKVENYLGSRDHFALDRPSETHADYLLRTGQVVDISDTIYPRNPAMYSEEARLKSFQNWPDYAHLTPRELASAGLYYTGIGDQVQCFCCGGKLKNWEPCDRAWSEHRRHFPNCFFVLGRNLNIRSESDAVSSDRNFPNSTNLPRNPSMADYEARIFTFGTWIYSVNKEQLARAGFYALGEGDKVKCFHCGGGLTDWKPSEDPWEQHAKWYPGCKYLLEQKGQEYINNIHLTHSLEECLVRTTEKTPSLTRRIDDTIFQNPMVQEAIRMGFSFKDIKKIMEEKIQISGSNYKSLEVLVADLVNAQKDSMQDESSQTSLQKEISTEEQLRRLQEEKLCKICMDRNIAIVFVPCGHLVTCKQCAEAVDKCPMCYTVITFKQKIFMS
Sequence of Dihydroorotate dehydrogenase (quinone), mitochondrial (Plasmodium falciparum (isolate 3D7)) (Q08210 whole entry, looked up): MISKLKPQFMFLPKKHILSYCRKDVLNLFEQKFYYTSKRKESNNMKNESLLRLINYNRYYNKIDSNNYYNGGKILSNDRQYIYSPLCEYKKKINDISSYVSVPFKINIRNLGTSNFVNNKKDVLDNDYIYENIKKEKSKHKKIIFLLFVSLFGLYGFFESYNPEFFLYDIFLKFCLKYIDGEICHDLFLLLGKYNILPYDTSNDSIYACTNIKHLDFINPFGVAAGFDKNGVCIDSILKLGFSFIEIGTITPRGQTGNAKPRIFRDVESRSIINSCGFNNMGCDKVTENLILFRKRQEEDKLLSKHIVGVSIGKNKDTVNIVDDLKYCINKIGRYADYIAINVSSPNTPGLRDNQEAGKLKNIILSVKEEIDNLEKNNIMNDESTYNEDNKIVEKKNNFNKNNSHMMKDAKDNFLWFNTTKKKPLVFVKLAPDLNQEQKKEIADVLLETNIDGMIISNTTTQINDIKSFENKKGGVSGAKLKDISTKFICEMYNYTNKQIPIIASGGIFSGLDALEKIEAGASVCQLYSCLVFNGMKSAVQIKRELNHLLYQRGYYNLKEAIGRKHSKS

Regarding `CC(C)(C)OC(=O)CC[C@]12N=C(c3ccc(OCCCO)cc3)O[C@H]1c1ccccc1N(CCS(=O)(=O)c1ccccc1)C2=O`, the z-score in [1] was 0.0763; in experiment [2], 0.688 (inactive); in experiment [3] it was -3.32 (inactive); in experiment [5] it was 2.21 (inactive); in [6] it was 1.84 (inactive); in [7], 0.908 (inactive). Also, the z-score in experiment [8] was 0.0504 (inactive); in experiment [9], -1.19. The composite z-score in experiment [4] was 0.017 (inactive); in experiment [10], 0.0761.

As to `COCCOC(=O)N1C(=O)[C@@]2(c3cc(C#CCCO)ccc31)[C@H](C(=O)N1CCN(c3ncccn3)CC1)[C@H]1C(=O)O[C@H](c3ccccc3)[C@H](c3ccccc3)N1[C@@H]2c1ccccc1OCCO`, the z-score in [1] was 0.906; in experiment [2] it was 0.674 (inactive); in experiment [3], 0.399 (inactive); in experiment [5], -0.116 (inactive); in [6] it was 1.36 (inactive); in experiment [7], 0.111 (inactive). Besides, the figures for the z-score in experiment [8] and in [9] were -0.776 (inactive) and 0.485, respectively. Moreover, the composite z-score was -0.237 (inactive) in [4] and -0.0312 in [10].

For the compound `Cc1ccc(S[C@]2(C(=O)NCC(F)(F)F)CC(=O)N(C(C)C)[C@@H]2c2ccc(CO)cc2I)cc1`, the z-score is -0.185 in [1]; -1.52 (inactive) in [2]; -0.881 (inactive) in experiment [3]; 0.786 (inactive) in experiment [5]; 0.701 (inactive) in experiment [6]; 0.0212 (inactive) in experiment [7]. In addition, the z-score in experiment [8] was -0.105 (inactive); in [9] it was -2.05. In addition, the results for the composite z-score in [4] and in experiment [10] were 0.436 (inactive) and -0.0013, respectively.

With `[N-]=[N+]=NCc1ccccc1C[C@@]1(C(=O)NCC(O)CO)N=C(c2ccc(OCCCO)cc2)O[C@@H]1c1ccccc1N=[N+]=[N-]` (stereo not given in full), the z-score was -2.35 in [1]; -0.927 (inactive) in [2]; -2.87 (inactive) in experiment [3]; 1.35 (inactive) in experiment [5]; 0.977 (inactive) in [6]; 0.707 (inactive) in [7]. The z-score was -0.506 (inactive) in [8] and -2.85 in [9]. Moreover, the composite z-score is 2.22 (inactive) in experiment [4] and 0.1 in [10].

Regarding `COc1ccc([Si](C)(C)[C@H]2[C@H](CC(=O)N3CCC[C@H]3CO)O[C@@]3(C(=O)N(Cc4cccc(N5C(=O)c6cccc7cccc5c67)c4)c4ccccc43)[C@@H]2C)cc1`, the z-score in experiment [1] was -1.13; in experiment [2], 0.547 (inactive); in experiment [3], -0.712 (inactive); in experiment [5] it was 0.495 (inactive); in experiment [6], 1 (inactive); in experiment [7], -0.672 (inactive). Moreover, the results for the z-score in experiment [8] and in experiment [9] were -0.881 (inactive) and -1.28, respectively. The composite z-score was -1.74 (inactive) in [4] and 0.013 in experiment [10].

For the compound `CN(C)C(=O)[C@]1(Cc2ccccc2CN=[N+]=[N-])N=C(c2ccc(OCCCO)cc2)O[C@@H]1c1ccccc1CN=[N+]=[N-]`, the z-score is -0.053 in experiment [1]; -0.868 (inactive) in [2]; -1.19 (inactive) in experiment [3]; 1.06 (inactive) in [5]; -0.111 (inactive) in experiment [6]; 0.187 (inactive) in experiment [7]. Also, the figures for the z-score in experiment [8] and in experiment [9] were -0.719 (inactive) and -1.1, respectively. For the same compound, the composite z-score in [4] was 0.587 (inactive); in experiment [10] it was 0.0015.

In the case of `CC(=O)NCCCC[C@@H]1NC(=O)[C@@H]2C[C@H](C(=O)NCCCCN(C)C)[C@H](c3cccc(OCCO)c3)N2C1=O`, the z-score was 1.03 in experiment [1]; 0.108 (inactive) in [2]; -0.721 (inactive) in experiment [3]; -0.875 (inactive) in experiment [5]; 0.0173 (inactive) in experiment [6]; 0.374 (inactive) in experiment [7]. Moreover, the z-score in experiment [8] was 0.313 (inactive); in experiment [9] it was 0.507. In addition, the composite z-score in [4] is -0.446 (inactive); in experiment [10] it was -0.404.

On to `CC[C@@H]1C=C(C(=O)O)[C@H](c2ccco2)N1S(=O)(=O)c1ccc(C)cc1`, for which the z-score in experiment [1] was -0.456; in [2], 0.538 (inactive); in [3] it was -0.283 (inactive); in experiment [5], 0.449 (inactive); in [6] it was -0.0109 (inactive); in experiment [7], -0.721 (inactive). Further, the z-score in experiment [8] is 0.34 (inactive); in [9], -0.88. Besides, the composite z-score in experiment [4] is 0.267 (inactive); in experiment [10], 0.124.

Turning to `O=C1O[C@@H](c2ccccc2)[C@@H](c2ccccc2)N2[C@@H](c3ccccc3OCCO)[C@]3(C(=O)Nc4ccc(C#CC5=CCCCC5)cc43)[C@@H](C(=O)Nc3nc4ccccc4s3)[C@H]12`, the z-score is 0.482 in [1]; 1.26 (inactive) in [2]; -0.785 (inactive) in experiment [3]; 2.84 (inactive) in experiment [5]; 1.34 (inactive) in experiment [6]; -0.583 (inactive) in experiment [7]. Besides, the z-score is -1.05 (inactive) in experiment [8] and -1.2 in experiment [9]. Further, the composite z-score was -1.7 (inactive) in experiment [4] and -0.234 in [10].

Take `CN1C(=O)[C@]2(Cc3ccccc3)N=C(c3ccc(OCCCO)cc3)O[C@@H]2c2ccccc21`: the z-score was -0.635 in experiment [1]; -1.79 (inactive) in [2]; -2.57 (inactive) in experiment [3]; 0.814 (inactive) in experiment [5]; 1.13 (inactive) in experiment [6]; 0.757 (inactive) in experiment [7]. The figures for the z-score in experiment [8] and in [9] were 0.0422 (inactive) and -2.41, respectively. In addition, the composite z-score in experiment [4] is 0.539 (inactive); in [10], 0.0617.

The values above are taken from PubChem BioAssay.
